Data as given in PubChem BioAssay (NCATS).
Records with an inconclusive call do not appear. The source made the active and inactive calls. Unless noted, the call rests on the fitted dose curve; in most records, active means well fitted curve in the direction sought with a large enough effect; inconclusive means small, poorly fitted or top-dose-only effect, or another doubt; inactive means no such curve, though single readings can be large; an effect the other way counts as inactive or inconclusive.

Columns and labels:
[1] = target: Voltage-gated inwardly rectifying potassium channel KCNH2 (Homo sapiens) (UniProt Q12809); assay: qHTS Assay for Small Molecule Inhibitors of the Human hERG Channel Activity (AID 588834); conditions: U2OS BacMam hERG, FluxOR thallium flux fluorescence; series mostly up to 46.1 µM;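 further: lower thallium flux fluorescence means stronger hERG block; nearly all actives have a fitted effect of over 50% in size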; further: potency means the concentration at half of the fitted maximal effect
Voltage-gated inwardly rectifying potassium channel KCNH2 (Homo sapiens), sequence (Q12809 whole entry, looked up): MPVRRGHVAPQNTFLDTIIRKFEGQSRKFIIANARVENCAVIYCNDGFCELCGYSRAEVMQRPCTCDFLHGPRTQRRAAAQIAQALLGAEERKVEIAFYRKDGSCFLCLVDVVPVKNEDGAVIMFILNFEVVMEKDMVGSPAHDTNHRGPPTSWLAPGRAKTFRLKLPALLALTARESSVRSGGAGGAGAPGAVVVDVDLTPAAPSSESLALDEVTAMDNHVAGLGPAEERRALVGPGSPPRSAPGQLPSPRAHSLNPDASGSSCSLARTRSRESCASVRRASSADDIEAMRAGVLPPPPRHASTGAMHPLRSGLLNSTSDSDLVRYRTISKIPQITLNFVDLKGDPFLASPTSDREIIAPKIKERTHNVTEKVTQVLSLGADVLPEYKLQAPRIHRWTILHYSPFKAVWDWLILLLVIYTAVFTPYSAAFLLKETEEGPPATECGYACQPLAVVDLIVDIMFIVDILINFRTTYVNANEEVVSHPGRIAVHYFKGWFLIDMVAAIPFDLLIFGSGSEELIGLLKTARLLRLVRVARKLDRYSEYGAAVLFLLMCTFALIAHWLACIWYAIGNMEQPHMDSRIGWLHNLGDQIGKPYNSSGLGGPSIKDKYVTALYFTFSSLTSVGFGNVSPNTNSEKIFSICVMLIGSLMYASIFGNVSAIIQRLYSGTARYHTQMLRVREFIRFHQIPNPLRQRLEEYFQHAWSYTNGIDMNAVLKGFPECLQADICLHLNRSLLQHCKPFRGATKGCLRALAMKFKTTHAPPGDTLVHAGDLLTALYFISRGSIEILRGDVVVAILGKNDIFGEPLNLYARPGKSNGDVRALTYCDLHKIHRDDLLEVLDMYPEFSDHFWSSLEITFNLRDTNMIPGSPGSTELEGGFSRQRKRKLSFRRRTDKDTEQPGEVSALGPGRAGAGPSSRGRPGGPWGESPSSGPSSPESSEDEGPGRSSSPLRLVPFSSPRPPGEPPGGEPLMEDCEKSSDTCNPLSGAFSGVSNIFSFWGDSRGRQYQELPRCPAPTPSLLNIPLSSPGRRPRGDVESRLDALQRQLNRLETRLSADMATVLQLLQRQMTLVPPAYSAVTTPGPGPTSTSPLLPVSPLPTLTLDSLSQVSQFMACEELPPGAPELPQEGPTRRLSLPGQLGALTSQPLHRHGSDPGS
How it was run: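 Cells were infected with hERG-BacMam virus for 4 hrs at room temperature, grown overnight, then seeded at 2000/well. After dye loading and roughly 10 min compound treatment, thallium influx was triggered and fluorescence recorded.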

[2] = target: Luciferin 4-monooxygenase (Photinus pyralis) (UniProt P08659); assay: Biochemical firefly luciferase enzyme assay for NPC (AID 624030);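 further: purified P. pyralis luciferase at 10 nM with luciferin and ATP substrate; 0% = DMSO and -100% = full luciferase inhibition by PTC124 control; nearly all actives have a fitted effect of over 70% in size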; conditions: purified P. pyralis luciferase, luminescence, 5 min; series mostly up to 58.6 µM
Luciferin 4-monooxygenase (Photinus pyralis), sequence (P08659 whole entry, looked up): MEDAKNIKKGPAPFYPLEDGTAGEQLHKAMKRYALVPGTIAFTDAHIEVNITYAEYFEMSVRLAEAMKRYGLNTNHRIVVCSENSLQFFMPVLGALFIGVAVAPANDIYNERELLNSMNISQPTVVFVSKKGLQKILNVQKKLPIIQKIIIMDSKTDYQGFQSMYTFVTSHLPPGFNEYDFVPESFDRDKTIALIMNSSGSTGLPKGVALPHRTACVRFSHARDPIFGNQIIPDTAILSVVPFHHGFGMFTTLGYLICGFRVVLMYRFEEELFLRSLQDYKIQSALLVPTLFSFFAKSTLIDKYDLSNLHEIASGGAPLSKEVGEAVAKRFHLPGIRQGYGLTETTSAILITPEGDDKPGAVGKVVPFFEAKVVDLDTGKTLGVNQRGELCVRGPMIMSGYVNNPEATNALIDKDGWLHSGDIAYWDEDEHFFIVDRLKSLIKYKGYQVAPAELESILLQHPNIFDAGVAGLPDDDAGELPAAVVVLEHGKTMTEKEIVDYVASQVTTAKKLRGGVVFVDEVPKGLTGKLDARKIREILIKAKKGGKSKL
How it was run: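 Direct inhibition of firefly luciferase enzyme (10 nM final, 50 mM Tris Acetate) assessed by luminescence within 5 minutes. Percent activity scaled between DMSO and PTC124 positive control, with concentration-effect curves classified by fit quality and response.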

[3] = S16 Schwann cell viability assay (CellTiter-Glo assay) (AID 624031); conditions: S16 rat Schwann cells viability, 24 h; series mostly up to 57.5 µM;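 further: cellular ATP luminescence as a viability measure; plate controls were DMSO-treated cells for no effect and cell-free wells for full effect; nearly all actives have a fitted effect of over 70% in size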
How it was run: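 Native S16 Schwann cells (rat), serum-containing medium, overnight attachment then 24 h drug exposure at 37 °C/5% CO2. CellTiter-Glo ATP signal; normalized to cell-free and vehicle wells.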

[4] = S16 Schwann cell PMP22 intronic element firefly luciferase assay (AID 624032); conditions: S16 rat Schwann cells, PMP22 element FLuc, 24 h; series mostly up to 57.5 µM; further: nearly all actives have a fitted effect of over 30% in size; further: potency means the concentration at half of the fitted maximal effect
How it was run: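 Luciferase reporter of PMP22 intronic-element expression in stably transfected S16 rat Schwann cells, read by ONE-Glo luminescence after 24 h compound exposure at 37 C. Activity scaled between DMSO (0%) and positive-control PTC124; concentration-effect curves quality-classified.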

[5] = S16 Schwann cell PMP22 intronic element beta-lactamase assay (AID 624044; calls by dose curve;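 further: 0% = DMSO and -100% = potassium clavulanate positive control; nearly all actives have a fitted effect of over 15% in size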); conditions: S16 rat Schwann cells, PMP22 element beta-lactamase FRET, 24 h; ratio activity, negative = inhibition: at 38.3 µM (top of the series) unless noted
How it was run: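 Beta-lactamase reporter under a PMP22 intronic regulatory element in stable S16 rat Schwann cells; 24 h compound exposure. 460 nm blue signal normalized between DMSO (0%) and potassium clavulanate, with 535 nm FRET tracking viability; curves classed by r2 and response.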

Oc1cc(O)cc(O)c1
inactive: Potency [1] | Potency [2] | Potency [3] | Potency [4] | ratio activity, negative = inhibition [5] 10.4%

C=CCOc1ccc(CC(=O)O)cc1Cl
inactive: Potency [1] | Potency [2] | Potency [3] | Potency [4] | ratio activity, negative = inhibition [5] -6.65%

NC(=O)[C@@H]1CCCN1C(=O)[C@H](Cc1cnc[nH]1)NC(=O)[C@@H]1CCC(=O)N1
inactive: Potency [1] | Potency [2] | Potency [3] | Potency [4] | ratio activity, negative = inhibition [5] 6.16%

O=C(O)CCCC/C=C(\c1ccccc1)c1cccnc1
inactive: Potency [1] | Potency [2] | Potency [3] | Potency [4] | ratio activity, negative = inhibition [5] -4.66%

CC(=O)Oc1cc(C(F)(F)F)ccc1C(=O)O
inactive: Potency [1] | Potency [2] | Potency [3] | Potency [4] | ratio activity, negative = inhibition [5] -5.78% [at 17.1 µM]

CO[C@H]1C[C@@H]2CC[C@@H](C)[C@@](O)(O2)C(=O)C(=O)N2CCCC[C@H]2C(=O)O[C@H]([C@H](C)C[C@@H]2CC[C@@H](OC(=O)C(C)(CO)CO)[C@H](OC)C2)CC(=O)[C@H](C)/C=C(\C)[C@@H](O)[C@@H](OC)C(=O)[C@H](C)C[C@H](C)/C=C/C=C/C=C/1C
inactive: Potency [1] | Potency [2] | Potency [3] | Potency [4] | ratio activity, negative = inhibition [5] -3.79%

O=P(O)(O)OP(=O)(O)OP(=O)(O)O
inactive: Potency [1] | Potency [2] | Potency [3] | Potency [4] | ratio activity, negative = inhibition [5] -5.37%

O=C(O)CC/C=C\CC[C@@H]1[C@@H](N2CCCCC2)[C@@H](O)C[C@@H]1OCc1ccc(-c2ccccc2)cc1
inactive: Potency [2] | Potency [3] | Potency [4] | ratio activity, negative = inhibition [5] -1.41%
active: Potency [1] 0.501 µM

CCCCCCCCCCCCCCCCCCCCCC(=O)Nc1ccn([C@@H]2O[C@H](CO)[C@@H](O)[C@@H]2O)c(=O)n1
inactive: Potency [1] | Potency [2] | Potency [3] | Potency [4] | ratio activity, negative = inhibition [5] -0.57%

CC(C)(COP(=O)(O)OP(=O)(O)OC[C@H]1O[C@@H](n2cnc3c(N)ncnc32)[C@H](O)[C@@H]1OP(=O)(O)O)C(O)C(=O)NCCC(=O)NCCS (some centres undefined)
inactive: Potency [1] | Potency [2] | Potency [3] | Potency [4] | ratio activity, negative = inhibition [5] 1.27%

CS(=O)(=O)OCC(O)C(O)COS(C)(=O)=O (centres undefined)
inactive: Potency [1] | Potency [2] | Potency [3] | Potency [4] | ratio activity, negative = inhibition [5] 2.66%

CC12CCC(C1)C(C)(C)C2=O (centres undefined)
inactive: Potency [1] | Potency [2] | Potency [3] | Potency [4] | ratio activity, negative = inhibition [5] 1.35%

CC(C)NCC(O)COc1ccccc1-n1cccc1 (centres undefined)
inactive: Potency [2] | Potency [3] | Potency [4] | ratio activity, negative = inhibition [5] -5.07%
active: Potency [1] 14.1 µM

CC1=C(/C=C/C(C)=C/C=C/C(C)=C/C(=O)Oc2c(C)c(C)c3c(c2C)CC[C@@](C)(CCC[C@H](C)CCC[C@H](C)CCCC(C)C)O3)C(C)(C)CCC1
inactive: Potency [1] | Potency [2] | Potency [3] | ratio activity, negative = inhibition [5] -26.4%
active: Potency [4] 5.73 µM

O=C(NNCNNC(=O)c1ccncc1)c1ccncc1
inactive: Potency [1] | Potency [2] | Potency [3] | Potency [4] | ratio activity, negative = inhibition [5] -2.76%

CC(C)[C@@H](N)C(=O)O
inactive: Potency [1] | Potency [2] | Potency [3] | Potency [4] | ratio activity, negative = inhibition [5] 0.806%

O=C(O)c1ccc(NC(=O)[C@H](Cc2ccc(O)cc2)NC(=O)c2ccccc2)cc1
inactive: Potency [1] | Potency [2] | Potency [3] | Potency [4] | ratio activity, negative = inhibition [5] 6%

O=C(O)/C=C/c1ccccc1
inactive: Potency [1] | Potency [2] | Potency [3] | Potency [4] | ratio activity, negative = inhibition [5] -0.672%

CC(O)CN(C)C (centres undefined)
inactive: Potency [1] | Potency [2] | Potency [3] | Potency [4] | ratio activity, negative = inhibition [5] 6.7%

O=C(O)[C@H]1C(=CCO)O[C@H]2CC(=O)N12
inactive: Potency [1] | Potency [2] | Potency [3] | Potency [4] | ratio activity, negative = inhibition [5] -34.7%

CCCCC[C@H](O)/C=C/[C@H]1[C@H](O)CC(=O)[C@@H]1C/C=C\CCCC(=O)O
inactive: Potency [1] | Potency [2] | Potency [3] | ratio activity, negative = inhibition [5] -1.59%

COc1ccccc1N1CCN(CCCC(=O)c2ccc(F)cc2)CC1
inactive: Potency [2] | Potency [3] | ratio activity, negative = inhibition [5] -14.3%
active: Potency [1] 1.41 µM

CCOc1ccc(NC(=S)Nc2ccc(OCC)cc2)cc1
inactive: Potency [1] | Potency [2] | Potency [3] | ratio activity, negative = inhibition [5] -1.68%

F[Si-2](F)(F)(F)(F)F
inactive: Potency [1] | Potency [2] | Potency [3] | ratio activity, negative = inhibition [5] 7.11%

CCN(CC)CCC(=O)N1c2ccccc2Sc2ccc(Cl)cc21
inactive: Potency [2]
active: Potency [1] 14.1 µM | Potency [4] 10.2 µM
